The source of these data is PubChem BioAssay.

Assay [1] in a line: inhibitors of TNFa-induced NFkB p65 translocation, primary screen, imaging, HUVEC, MLSMR starter and 10KST1 sets (AID 438;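 active means inhibition above 20% together with a positive visual image hit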;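 further: compound added about 3h40 before a 20 min TNFalpha stimulation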;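 on inhibition: signal is the nuclear over cytoplasmic p65 intensity ratio per well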). The settings on record: HUVEC TNFa-induced p65 nuclear translocation; cell count: measured here: nuclei count (cytotoxicity indicator), at 2.08 µM; inhibition: at 2 µM, stronger effect = higher value, 0% TNFa-plus-vehicle, 100% no-TNFa wells.
Assay [2] can be described thus: reduction of polyQ htt aggregates in cells – imaging, exon1htt(103Q)mCFP cells, high-content imaging, primary screen (AID 483;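 active means visual image review flags a hit and inhibition of aggregation exceeds 20%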;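 further: compound exposure lasted 3 days before fixation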;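 on nuclei count: percent of the per-plate median nuclei count of sample wells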). The settings on record: exon1htt(103Q)mCFP cell line, aggregate imaging, at 2 µM; inhibition of aggregation: stronger effect = higher value; nuclei count: measured here: cell count, toxicity.
Assay [3] in a line: endothelial E-selectin expression blockers – imaging, HUVEC, immunofluorescence, MLSMR starter and 10KST1 sets, primary screen (AID 487;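 active means visually confirmed hit in the image check and inhibition above 20%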;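 on inhibition: signal is fraction of cell area covered by stained E-selectin grains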;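 on nuclei count: 100% = median nuclei count of all wells on the same plate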). The following applies: HUVEC TNFalpha-induced E-selectin immunofluorescence imaging, at 2 µM; inhibition: stronger effect = higher value; nuclei count: measured here: cell number, toxicity.
In assay [4] the target is Voltage-gated potassium channel subunit beta-2 (Rattus norvegicus) (UniProt P62483). The assay can be described thus: inhibitors of rat Kvbeta2 reductase activity – biochemical, NADPH fluorescence, primary screen (AID 622;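 active means fluorescence slope higher than the sample average by over 3 SD, cut at about -0.22 in these data, passing the limit was not always enough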;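 further: slope of raw intensity against log time taken from 70 to 1610 s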). The following applies: recombinant KvBeta, 4-cyanobenzaldehyde reduction, at 10 µM, stronger effect = higher value.
The target is the same in assay [5]. The assay can be described thus: enhancers of rat Kvbeta2 NADPH turnover – biochemical, NADPH fluorescence, primary screen (AID 623;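 active means NADPH fluorescence slope more negative than the mean of all samples by about 3 SD, 99.7% confidence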;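 further: fluorescence intensity change per second fitted from 20 to 320 s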). The following applies: Recombinant KvBeta, NADPH fluorescence decrease slope, 10 min; at 10 µM; stronger effect = lower value.
Assay [6] addresses Alpha-2C adrenergic receptor (Homo sapiens) (UniProt P18825). The assay can be described thus: compounds altering alpha2C-coupled GIRK flux – cell-based, HEK293 alpha2C/GIRK1/2, thallium flux, primary screen (AID 624;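 active means fluorescence slope after compound addition differing from the mean of all screened samples at 99.7% confidence, in either direction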;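 further: slope of fluorescence ratio to pre-addition baseline per second over 15 to 24 s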). The following applies: thallium flux BTC fluorescence, at 10 µM, actives lie on both sides.
Assay [7] can be described thus: blockers of RIG-like receptor reporter activation – cell-based, Sendai virus stimulus, luciferase, 10K MLSCN set, TLR/RLR signaling modifier project, primary screen (AID 602276).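 Further: firefly luciferase from ISG56 promoter only with Renilla not read in this screen; 0% = Sendai virus plus DMSO and 100% = medium plus DMSO without virus.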 The settings on record: HEK293 RL24 IRF3 luciferase reporter, at 10 µM, stronger effect = higher value. Background: Reporter assays use an easily measured gene product as a stand-in for the process of interest.

The nature of assay [8]: TLR3 IRF3 reporter activation blockers – cell-based, poly I:C stimulus, luciferase, 10K MLSCN set, primary screen (AID 602277;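 active means inhibition of the reporter signal at or above 50%; inactive means inhibition below 50%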). The following applies: HEK293-TLR3 RL24 IRF3 luciferase reporter, at 10 µM, stronger effect = higher value.

Calls of active or inactive are those of the source.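 How the source made its calls, unless noted: active means inhibition at or above 50% at 10 µM; inactive means inhibition below 50%.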

Sequence of Voltage-gated potassium channel subunit beta-2 (Rattus norvegicus) (P62483 whole entry, looked up): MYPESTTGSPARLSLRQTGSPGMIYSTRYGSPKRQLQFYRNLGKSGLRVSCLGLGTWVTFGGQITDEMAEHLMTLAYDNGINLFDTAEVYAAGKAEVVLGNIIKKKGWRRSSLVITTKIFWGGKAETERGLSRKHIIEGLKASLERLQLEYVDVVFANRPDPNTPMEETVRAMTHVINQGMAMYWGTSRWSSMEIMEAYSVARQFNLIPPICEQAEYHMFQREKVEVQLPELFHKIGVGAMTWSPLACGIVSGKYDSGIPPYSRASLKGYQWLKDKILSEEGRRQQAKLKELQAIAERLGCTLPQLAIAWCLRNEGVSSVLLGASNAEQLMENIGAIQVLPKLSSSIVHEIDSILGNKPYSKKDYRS
Sequence of Alpha-2C adrenergic receptor (Homo sapiens) (P18825 whole entry, looked up): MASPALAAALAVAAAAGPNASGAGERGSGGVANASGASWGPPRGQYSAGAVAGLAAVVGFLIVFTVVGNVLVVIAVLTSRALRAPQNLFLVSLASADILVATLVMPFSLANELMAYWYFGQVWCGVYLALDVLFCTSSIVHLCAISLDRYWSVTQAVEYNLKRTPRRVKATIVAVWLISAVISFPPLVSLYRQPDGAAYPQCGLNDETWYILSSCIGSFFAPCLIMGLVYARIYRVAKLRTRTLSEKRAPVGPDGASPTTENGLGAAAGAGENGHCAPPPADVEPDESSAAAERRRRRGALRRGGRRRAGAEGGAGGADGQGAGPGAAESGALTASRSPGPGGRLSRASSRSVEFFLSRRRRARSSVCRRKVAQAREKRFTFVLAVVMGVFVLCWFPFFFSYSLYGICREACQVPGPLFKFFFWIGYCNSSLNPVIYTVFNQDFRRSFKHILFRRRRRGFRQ

As for `CCN(CC)c1ccc(NC(=O)CN2CCN(CC(=O)Nc3ccccc3F)CC2)cc1`, the cell count in assay [1] came out at 348. Further, the inhibition is 3.1% (inactive) in assay [1], -45.9% (inactive) in assay [3], 12.9% (inactive) in assay [7] and 19.4% (inactive) in assay [8]. In addition, the inhibition of aggregation in assay [2] was 5.8% (inactive). In addition, the nuclei count was 104% in assay [2] and 113% in assay [3]. Also, the fluorescence slope in assay [4] was -0.413 (inactive). Further, the NADPH fluorescence slope in assay [5] was -3.8e-05 (inactive). Moreover, in assay [6], the slope is 0.00308 (inactive).

On to `O=C1CC(c2ccc(F)c(Br)c2)C2=C(CCCC2=O)N1` (centres undefined), for which the cell count in assay [1] came out at 334. Besides, the inhibition in assay [1] was -6.7% (inactive); in assay [3], -63% (inactive); in assay [7], -0.311% (inactive); in assay [8], 26.9% (inactive). For the same compound, in assay [2], the inhibition of aggregation is -9.9% (inactive). Moreover, the values for the nuclei count in assay [2] and in assay [3] were 113% and 108%, respectively. For the same compound, the fluorescence slope in assay [4] is -0.327 (inactive). Also, in assay [5], the NADPH fluorescence slope was 4e-06 (inactive). For the same compound, the slope in assay [6] was 0.00275 (inactive).

As for `COC(=O)c1cc2ccsc2n1Cc1nc(-c2ccc(OC)cc2)oc1C`, the cell count in assay [1] stood at 622. The inhibition in assay [1] is -17% (inactive); in assay [3], -66.3% (inactive); in assay [7], -25.1% (inactive); in assay [8], -56.7% (inactive). Also, the inhibition of aggregation in assay [2] is -22% (inactive). Moreover, the nuclei count in assay [2] turned out to be 120%; in assay [3], 109%. Also, the fluorescence slope in assay [4] was -0.347 (inactive). Besides, in assay [5], the NADPH fluorescence slope was -2.6e-05 (inactive). Besides, in assay [6], the slope was 0.00726 (inactive).

Consider `COc1ccc(-c2nnnn2C)cc1S(=O)(=O)NCc1ccccc1`, for which the cell count in assay [1] was 579. For the same compound, the inhibition in assay [1] was 0.6% (inactive); in assay [3], -49.3% (inactive); in assay [7], 10.3% (inactive); in assay [8] it was 4.79% (inactive). The inhibition of aggregation in assay [2] was 7.2% (inactive). For the same compound, the nuclei count in assay [2] was found to be 106%; in assay [3], 110%. Further, the fluorescence slope in assay [4] was -0.415 (inactive). Besides, in assay [5], the NADPH fluorescence slope is 5.2e-06 (inactive). Further, the slope in assay [6] is 0.00442 (inactive).

Take `CCOc1ccccc1-n1c(SCC(=O)NC2CCCC2)nnc1-c1ccoc1C`: the cell count in assay [1] was 588. The inhibition is -9.5% (inactive) in assay [1], 83.6% (inactive) in assay [3], 1.09% (inactive) in assay [7] and 11.6% (inactive) in assay [8]. For the same compound, in assay [2], the inhibition of aggregation was 35.7% (inactive). The nuclei count amounted to 77.1% in assay [2] and 62.7% in assay [3]. Moreover, the fluorescence slope in assay [4] is -0.543 (inactive). Besides, the NADPH fluorescence slope in assay [5] was 1.9e-05 (inactive). The slope in assay [6] is 0.00524 (inactive).

In the case of `CCOC(=O)c1ccc(Oc2nc(SC)nc(N(C)C)n2)cc1`, the cell count in assay [1] was found to be 467. For the same compound, the inhibition in assay [1] was 5.5% (inactive); in assay [3], -308% (inactive); in assay [7] it was 3.96% (inactive); in assay [8], 4.44% (inactive). Also, the inhibition of aggregation in assay [2] is -5.2% (inactive). The nuclei count in assay [2] is 110%; in assay [3], 133%. Moreover, the fluorescence slope in assay [4] is -0.34 (inactive). For the same compound, the NADPH fluorescence slope in assay [5] was 7.8e-06 (inactive). Also, the slope in assay [6] was 0.00652 (inactive).

`Cc1c(C(=O)OCc2ccccc2)[nH]c2c1C(=O)CC(c1ccco1)C2` (centres undefined): the cell count in assay [1] is 721. Moreover, the inhibition was 12.7% (inactive) in assay [1], -63.1% (inactive) in assay [3], 45.4% (inactive) in assay [7] and 80.4% (active) in assay [8]. Besides, the inhibition of aggregation in assay [2] is -170% (inactive). In addition, the nuclei count in assay [2] came out at 3.7%; in assay [3], 107%. Besides, in assay [4], the fluorescence slope was -0.569 (inactive). In assay [5], the NADPH fluorescence slope is -1.8e-05 (inactive). The slope in assay [6] was 0.00645 (inactive).

With `c1cncc(-c2nnc3n2N=C(c2cccs2)CS3)c1`, the cell count in assay [1] worked out at 523. Also, the inhibition was 4.8% (inactive) in assay [1], -28.3% (inactive) in assay [3], 5.28% (inactive) in assay [7] and 17.3% (inactive) in assay [8]. In addition, the inhibition of aggregation in assay [2] is 7.7% (inactive). The nuclei count in assay [2] is 96.4%; in assay [3], 107%. For the same compound, in assay [4], the fluorescence slope is -0.331 (inactive). Also, in assay [5], the NADPH fluorescence slope is 5.7e-06 (inactive). In addition, the slope in assay [6] was 0.00392 (inactive).

As to `CCCCCC1CC(CC(=O)O)C(=O)O1` (centres undefined), in assay [1], the cell count amounted to 230. Besides, the inhibition in assay [1] is -25.6% (inactive); in assay [3] it was -70.3% (inactive); in assay [7], 7.61% (inactive); in assay [8], 23.6% (inactive). The inhibition of aggregation in assay [2] is 20.9% (inactive). Besides, the nuclei count in assay [2] stood at 80.6%; in assay [3], 126%. For the same compound, the fluorescence slope in assay [4] was -0.4 (inactive). For the same compound, in assay [5], the NADPH fluorescence slope was -5.4e-05 (inactive). The slope in assay [6] is 0.00366 (inactive).

In the case of `CC(NC(=O)c1noc2c1CCCCC2)c1ccccc1` (centres undefined), the cell count in assay [1] was found to be 936. The inhibition was 6.9% (inactive) in assay [1], -24.9% (inactive) in assay [3], -24.9% (inactive) in assay [7] and -53.9% (inactive) in assay [8]. Besides, the inhibition of aggregation in assay [2] was -5% (inactive). Further, the nuclei count in assay [2] is 154%; in assay [3], 126%. For the same compound, in assay [4], the fluorescence slope was -0.618 (inactive). Further, the NADPH fluorescence slope in assay [5] is -3.4e-05 (inactive). The slope in assay [6] was 0.00631 (inactive).

In the case of `COc1cccc(-n2c(SC3CCOC3=O)nc3ccccc3c2=O)c1` (centres undefined), the cell count in assay [1] turned out to be 387. Moreover, the inhibition was 2.4% (inactive) in assay [1], 7.5% (inactive) in assay [3], 2.92% (inactive) in assay [7] and 18.7% (inactive) in assay [8]. The inhibition of aggregation in assay [2] was -18% (inactive). In addition, the values for the nuclei count in assay [2] and in assay [3] were 101% and 108%, respectively. Moreover, the fluorescence slope in assay [4] is -0.435 (inactive). In assay [5], the NADPH fluorescence slope was -5.4e-06 (inactive). Also, the slope in assay [6] is 0.00493 (inactive).

Take `Cc1ccc(C)c(NC(=O)CC(NCCCN2CCOCC2)C(=O)O)c1` (centres undefined): the cell count in assay [1] is 494. In addition, the inhibition was -13.6% (inactive) in assay [1], -34.4% (inactive) in assay [3], 19.6% (inactive) in assay [7] and 20.7% (inactive) in assay [8]. For the same compound, in assay [2], the inhibition of aggregation was 2.6% (inactive). The figures for the nuclei count in assay [2] and in assay [3] were 71.5% and 81.2%, respectively. In addition, in assay [4], the fluorescence slope was -0.512 (inactive). Besides, in assay [5], the NADPH fluorescence slope was 3.9e-05 (inactive). The slope in assay [6] is 0.00589 (inactive).

As to `CCOC(=O)c1nnc(-c2ccccc2)o1`, the cell count in assay [1] worked out at 620. Also, the inhibition in assay [1] is 2.2% (inactive); in assay [3], -14.5% (inactive); in assay [7] it was 17.6% (inactive); in assay [8], -1.89% (inactive). Further, the inhibition of aggregation in assay [2] was -2.9% (inactive). The results for the nuclei count in assay [2] and in assay [3] were 114% and 89.7%, respectively. Moreover, in assay [4], the fluorescence slope is -0.592 (inactive). In addition, in assay [5], the NADPH fluorescence slope is -3.3e-05 (inactive). In addition, the slope in assay [6] is 0.00603 (inactive).

Regarding `CCOC(=O)c1sc(NC(=O)C2CC=CCC2C(=O)O)nc1C` (centres undefined), the cell count in assay [1] is 406. Also, the inhibition is 2.5% (inactive) in assay [1], 19.8% (inactive) in assay [3], 21.8% (inactive) in assay [7] and 32.8% (inactive) in assay [8]. Besides, the inhibition of aggregation in assay [2] is -2.8% (inactive). In addition, the nuclei count is 97.8% in assay [2] and 105% in assay [3]. For the same compound, the fluorescence slope in assay [4] was -0.527 (inactive). Moreover, the NADPH fluorescence slope in assay [5] is 5.4e-05 (inactive). Moreover, the slope in assay [6] was 0.00721 (inactive).

The term inhibition denotes the relative decrease from the control value, in per cent.
